Screens deposited in PubChem by several laboratories.
Compounds with a hit are over-represented: about 7.9% of the library has one in this group of screens.
M1 antag: blocks the rat M1 muscarinic receptor response to acetylcholine | CHO-M1 cells, Fluo-4 calcium, ACh EC80 antagonist mode; hits give low values | AID 628 | actives 3.4% (n = 64,000) | B-score at 10 µM;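 active means calcium fluorescence response, raw or row-and-column corrected B-score, differing from the plate sample mean either way at a set confidence level, mostly lower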
Cav32 inh: blocks human Cav3.2 T-type calcium channel; O95180; Cav3.2-expressing cells, Fluo-4 calcium fluorescence FDSS; hits give low values; B-score at 10 µM; actives 4% (n = 100,000); AID 449739;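 active means single-dose well whose peak fluorescence ratio is a statistical outlier from its plate by either plate-standardised score or position-corrected B-score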
M1 agonist: agonists of M1 muscarinic receptor; CHO-M1 cells, Fluo-4 calcium fluorescence, agonist mode; hits give high values; B-score at 10 µM; actives 3% (n = 64,000); AID 626;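 active means fluorescence rise, raw or as B-score row- and column-corrected plate score, outside the 99.7% band of its plate's samples, either direction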
HER2 expr 66K: lowers expression of human Her2 kinase. P04626. actives 0.69% (n = 65,000). SKBR-3 HER2 protein level, AlphaScreen, 18-24 h; hits give low values. HER2 level % of control, % at 10 µM;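 active means HER2 level under 5% of the carrier-only control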;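 further: 100% = DMSO carrier and 0% = 500 nM PU-H71 HSP90 inhibitor; lower value means stronger loss of Her2 protein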
Target sequence (P04626 whole entry, looked up): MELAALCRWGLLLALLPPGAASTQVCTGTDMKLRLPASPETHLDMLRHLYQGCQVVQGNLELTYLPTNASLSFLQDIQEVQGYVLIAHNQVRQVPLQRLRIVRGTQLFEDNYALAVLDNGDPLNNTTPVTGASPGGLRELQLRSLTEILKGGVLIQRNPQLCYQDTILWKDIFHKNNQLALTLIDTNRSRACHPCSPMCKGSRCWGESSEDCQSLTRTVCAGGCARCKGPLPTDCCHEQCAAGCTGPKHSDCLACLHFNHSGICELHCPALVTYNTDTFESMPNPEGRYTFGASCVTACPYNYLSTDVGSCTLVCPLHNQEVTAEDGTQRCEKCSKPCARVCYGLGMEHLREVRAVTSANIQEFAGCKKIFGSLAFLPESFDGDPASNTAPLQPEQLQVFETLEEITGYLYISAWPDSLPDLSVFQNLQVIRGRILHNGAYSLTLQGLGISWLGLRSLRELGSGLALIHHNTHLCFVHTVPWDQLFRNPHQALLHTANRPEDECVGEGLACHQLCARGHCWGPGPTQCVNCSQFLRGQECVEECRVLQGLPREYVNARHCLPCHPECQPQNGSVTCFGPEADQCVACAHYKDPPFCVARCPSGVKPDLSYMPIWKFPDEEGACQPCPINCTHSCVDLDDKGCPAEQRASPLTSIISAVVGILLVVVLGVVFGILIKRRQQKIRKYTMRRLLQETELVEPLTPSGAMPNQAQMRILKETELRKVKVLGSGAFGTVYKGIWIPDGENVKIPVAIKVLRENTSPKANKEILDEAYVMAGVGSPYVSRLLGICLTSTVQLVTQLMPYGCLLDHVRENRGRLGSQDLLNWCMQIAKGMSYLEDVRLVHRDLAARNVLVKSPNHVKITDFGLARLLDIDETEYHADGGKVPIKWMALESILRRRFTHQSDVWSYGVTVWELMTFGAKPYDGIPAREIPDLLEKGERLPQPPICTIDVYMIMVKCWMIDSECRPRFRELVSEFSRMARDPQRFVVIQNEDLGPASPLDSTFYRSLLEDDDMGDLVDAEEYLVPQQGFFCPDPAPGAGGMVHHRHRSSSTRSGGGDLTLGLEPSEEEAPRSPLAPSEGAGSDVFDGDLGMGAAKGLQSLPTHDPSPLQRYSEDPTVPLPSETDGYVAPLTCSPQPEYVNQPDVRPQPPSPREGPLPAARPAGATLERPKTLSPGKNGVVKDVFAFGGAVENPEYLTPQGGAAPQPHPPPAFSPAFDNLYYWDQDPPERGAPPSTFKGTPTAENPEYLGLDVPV
PLAP activator: activates human placental alkaline phosphatase; purified PLAP enzyme, luminescent substrate read-out; hits give high values; activation fold at 20 µM; actives 1.2% (n = 96,000); AID 696; in the data active means activation fold above about 2
* marks the source's active call; other numbers are inactive results; · = not tested or not shown.

SMILES | M1 antag | Cav32 inh | M1 agonist | HER2 expr 66K | PLAP activator
CC(C)(C)n1nnnc1C(c1cccs1)N1CCCc2ccccc21 (stereo not given) | -0.18 | -5.9* | 0.44 | 82 | 1
C/C(CC(=O)Nc1ccccc1-c1ccccc1)=N\NC(=O)COc1ccc(C)cc1Br | · | -6.5* | · | · | 1.6
CC1=C(C(=O)Nc2ccccc2)C(c2ccc(C(C)C)cc2)N2C(=O)CSC2=N1 (stereo not given) | · | -1.7 | · | · | 0.8
CCO[C@H]1OC(C(=O)O)=C[C@@H](C)[C@@H]1CCCO | · | 0.67 | · | · | ·
O=C(Nc1ccc2nc(-c3ccccn3)[nH]c2c1)C1CCCCC1 | · | -1.3 | · | · | 2.3*
COc1ccccc1NS(=O)(=O)c1cccc(C(=O)N/N=C(\C)c2ccc(-n3ccnc3)cc2)c1 | · | 0.87 | · | · | 2*
Cc1ccc(Cn2c(CN(C)Cc3ccccc3)nc3c2c(=O)n(C)c(=O)n3C)cc1 | -0.18 | -5.2* | -0.26 | 93 | 1.5
Cc1ccc(S(=O)(=O)NCc2ccc(C(=O)N3CCN(c4ccccn4)CC3)cc2)cc1 | 2.4* | 0.036 | 4 | 88 | 1.4
COc1ccc(OC)c(-n2c(SCC(=O)NCc3ccco3)nnc2-c2c[nH]c3ccccc23)c1 | 0.22 | -0.39 | 0.069 | 58 | 1.8
COC(=O)C1=C(N)Oc2cc(C)n(CCc3ccccc3)c(=O)c2C1c1cccnc1 (stereo not given) | -0.37 | -0.81 | -0.49 | 96 | 2*
Cc1cc(C)c(-n2c(C)cc(/C=C3/NC(=O)NC3=O)c2C)c(C)c1 | · | -6.1* | · | · | 1.1
CC(=O)c1cnc(Nc2nc(C)c3cccc(C)c3n2)nc1C | -0.34 | · | -0.63 | 46 | 1
COc1ccc(Cl)cc1NC(=O)CSc1nnc(Cc2cccn2C)n1-c1ccc(F)cc1 | 0.1 | -6* | 0.61 | 73 | 1.4
O=S1(=O)Nc2c(ccc3cccnc23)-c2ccccc21 | -0.65 | 1.6 | 0.52 | -8.0* | 1.9
COc1ccc(C2C3=C(CCCC3=O)Nc3nc4ccccc4n32)c(OC)c1OC (stereo not given) | 0.094 | · | 1.4 | 74 | ·
CC(O)CNc1nc2ccccc2n1-c1ncnc2sc3c(c12)CCC3 (stereo not given) | -1.6 | -6.4* | 1.1 | 71 | 2.7*
Cc1ccc(SCC(=O)N2c3ccccc3Sc3ccccc32)cc1 | · | -5.8* | · | · | 1.1
CC(=O)Nc1nc2n(n1)C(c1ccc(Cl)cc1)C=C(C)N2 (stereo not given) | 1.9* | 0.63 | 1.1 | 88 | 1.6
COc1cc(NC(=O)CN2CCN(S(=O)(=O)c3ccc(C(C)C)cc3)CC2)cc(OC)c1 | 0.4 | -4.2* | 2.2 | 50 | 1
O=C1CC(Sc2nnnn2C2CCCCC2)C(=O)N1c1ccccc1 (stereo not given) | 0 | 0.098 | -0.11 | -3.2* | ·
CCOC(=O)CSc1nc2ccccc2c(=O)n1CC1CCCO1 (stereo not given) | -0.59 | -0.64 | -0.019 | 135 | 0.8
Cc1nnc(NC(=O)CSc2cn(Cc3ccccc3)c3ccccc23)s1 | -1.4 | -0.57 | -0.65 | 83 | 0.8
CC(C)CC(=O)NC(NCC1CCCO1)C(Cl)(Cl)Cl (stereo not given) | · | 0.34 | · | · | 1.1
COc1ccccc1CN(Cc1nc2ccccc2c(=O)[nH]1)C(=O)Nc1ccccc1C | · | -5.9* | · | · | 1.2
CCOC(=O)CSc1nc2c(sc(=S)n2Cc2ccco2)c(=O)n1-c1ccccc1 | -0.54 | -3.9* | 1.2 | 127 | 1.2
SMILES | M1 antag | Cav32 inh | M1 agonist | HER2 expr 66K | PLAP activator
CCCCCC(=O)Nc1ccc(S(=O)(=O)Nc2nccnc2OC)cc1 | · | 0.67 | · | 90 | 1
Cc1cccc(NC(=S)NC(NC(=O)c2ccco2)C(Cl)(Cl)Cl)c1 (stereo not given) | · | -6.1* | · | · | 0.8
CCOC(=O)c1cnc(-n2nc(C)cc2C)nc1NCCc1ccccc1 | -0.39 | -4.1* | 0.27 | 14 | 1.8
CCCC1=C(C(=O)OCC)C(c2ccc(NC(C)=O)cc2)NC(=O)N1 (stereo not given) | -0.04 | 0.19 | 0.2 | 47 | 0.9
COc1cccc(/C=N/Nc2nc(Nc3ccccc3)nc(-n3nc(C)cc3C)n2)c1O | · | · | · | · | 2.3*
CCCn1c(=NC(C)=O)c(C#N)cc2c(=O)n3cccc(C)c3nc21 | -0.27 | · | 0.11 | 66 | ·
CC1(C)Cc2c(sc3nc(SCC#N)n(C4CCCCC4)c(=O)c23)CO1 | 0.18 | · | -0.28 | 102 | ·
CCOc1ncccc1C(=O)OCC(=O)c1cc(C)n(Cc2ccco2)c1C | -0.11 | -4.9* | -0.63 | 93 | 1.1
Cc1nc(NC(=O)CN(C)S(=O)(=O)c2ccc(Br)cc2)sc1C | · | -5.8* | · | · | 0.9
O=S(=O)(N/N=C1/CCCc2ccccc21)c1ccc(Br)cc1 | · | -4.2* | · | · | ·
CC(=O)C1=C(C)NC(SCC(=O)c2ccc(Cl)cc2)=C(C#N)C1c1ccco1 (stereo not given) | -0.43 | -4.5* | -0.014 | 70 | 1.3
CC(C)(C)C(=O)NCCc1nc(-c2ccccc2)no1 | · | 0.44 | · | · | ·
CC(=O)Nc1nc(C)nc(C)c1C(C)=O | 0.056 | · | 0.12 | 124 | 0.9
COCC(C)n1c(C)cc(C(=O)COC(=O)c2oc3ccccc3c2C)c1C (stereo not given) | -0.11 | -5.8* | -1.2 | 93 | 1.5
COC(=O)C1CC(=O)N(CCc2c[nH]c3ccccc23)C1 (stereo not given) | · | -0.27 | · | · | 1.7
CC(=O)NCCc1ccc(S(=O)(=O)N2CCCC2)cc1 | -0.75 | -0.091 | -0.3 | 95 | 0.9
CC(C)CC(=O)Nc1ccc(N2CCOCC2)cc1 | · | -0.44 | · | · | 1.1
O=C(O)c1cc(-c2ccc(Cl)cc2)n[nH]1 | -0.81 | 0.51 | -1.2 | 92 | 1.1
O=C(CSc1nnc(Cc2cccs2)n1-c1ccc(Cl)cc1)NCc1ccc2c(c1)OCO2 | · | -8.5* | · | · | 1.3
CCOC(=O)Nc1ccc(=O)n(Cc2c(Cl)cccc2Cl)c1 | · | -0.0093 | · | · | 0.9
CCN1C(=O)N(C)C2(c3ccccc3)N(C)C(=O)N(C)C12c1ccccc1 (stereo not given) | 0.037 | 0.48 | 0.0097 | 70 | 1.1
c1coc(-c2nnc3sc(C4CCCCC4)nn23)c1 | 0.28 | -0.31 | -0.045 | 135 | 0.9
O=C(Cn1cnc2c(nnn2Cc2ccc(Cl)cc2)c1=O)NCc1ccco1 | -0.7 | 0.01 | -0.045 | 93 | ·
O=C(CN1CCN(c2ccccc2)CC1)Nc1ccc(Oc2ccccc2)cc1 | · | -1.7 | · | · | 0.9
COc1ccc2nc(NC(=O)CNS(=O)(=O)c3cccs3)sc2c1 | · | -0.86 | · | · | 2.5*
CCCCCC/C(=N\NS(C)(=O)=O)c1ccccc1 | · | -4.9* | · | · | 1.3
COC(=O)c1ccc(CSc2nc3ccc(C)cc3[nH]2)o1 | · | -0.31 | · | · | 2.2*
COC(=O)c1ccccc1NC1CC(=O)N(c2c(C)cccc2C)C1=O (stereo not given) | · | -2.2 | · | · | 1.3
